Bioassay records deposited in PubChem BioAssay by National Center for Advancing Translational Sciences (NCATS).
Lassa entry inh = inhibitors of Lassa virus binding or cell entry; 1.2% of 300,000 active; AID 540256; Potency, µM (series often up to 37.9 µM), usual class: inhibitors; Lassa virus pseudotype entry inhibition, cell reporter; calls by dose curve; tested in HEK293 cells; further: nearly all actives have a fitted effect of over 50% in size
Vaccinia mCherry = inhibitors of vaccinia virus infection (mCherry reporter signal). Vaccinia virus mCherry reporter infection, fluorescence. Potency, µM (highest dose often 36.5 µM), most hits filed as inhibitors. 0.63% of 310,000 active; calls by dose curve; tested in A549 cells; further: nearly all actives have a fitted effect of over 35% in size
FMDV antiviral = antivirals against foot and mouth disease virus; AID 1159524; Potency, µM (series often up to 57.9 µM), usual class: inhibitors; FMDV antiviral cell-based qHTS; 1.2% of 410,000 active; calls by dose curve; tested in HEK293T cells; further: read-out not given here; nearly all actives have a fitted effect of over 45% in size
HCV inh = HCV inhibition. Huh7.5.1 HCVcc-Cre infection, luciferase reporter, 44 h. Potency, µM (titrated, usually from 41.8 µM), hits mostly inhibitors. 3.4% of 340,000 active; active means well fitted inhibition curve with a large enough effect; inconclusive means small, poorly fitted or top-dose-only effect, or another doubt; inactive means no such curve, though single readings can be large or run the other way
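Seed cells (1,000/well) for 4 h; treat with compound and infect with HCVcc-Cre, moi about 0.5. Incubate 44 h, then detect luciferase activity.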
VACV Venus inh = vaccinia inhibition (Venus reporter); Potency, µM (highest dose often 36.5 µM), most hits filed as inhibitors; Vaccinia virus Venus reporter expression, fluorescence; 0.46% of 330,000 active; AID 720580; calls by dose curve; tested in A549 cells; further: nearly all actives have a fitted effect of over 30% in size
MARV entry inh = Marburg virus entry inhibition. 1.8% of 300,000 active. Marburg virus pseudotyped entry inhibition, cell reporter. Potency, µM (highest dose often 37.8 µM), actives largely listed as inhibitors. AID 540276; calls by dose curve; tested in HEK293 cells
A number is an active result; n = inactive; u = inconclusive; x = no result given; [ ] = another dose, or the depositor's remark. Only some compounds are listed: those with a hit (about 5.3% of all), similar ones and a draw of the others.

SMILES	Lassa entry inh	Vaccinia mCherry	FMDV antiviral	HCV inh	VACV Venus inh	MARV entry inh
Cn1c(N)c(C(=O)COC(=O)c2ccccc2C(=O)c2ccccc2)c(=O)n(C)c1=O	x	x	n	n	x	x
O=S1(=O)CCOC[C@H](c2ccccc2)N1Cc1ccc(Cl)cc1Cl	x	n	x	x	n	x
CN(C)CCCn1c(SCC(=O)Nc2nc(-c3cccc(Br)c3)cs2)nc2ccccc2c1=O	u	n	n	10µM	n	11µM
COc1ccc(C(=O)NCC2Cc3c(F)ccc(-c4nc(C)cnc4C)c3O2)cc1F (centres undefined)	x	n	n	x	n	x
CCCCNc1c(-c2ccc(OC)c(SC(C)CC)c2)nc2ccc(C)cn12 (centres undefined)	x	u	32µM	u	n	x
CC(C)(C)C(=O)Cn1ncc(Br)c(Br)c1=O	x	x	u	10µM	x	x
COc1ccc(-c2cc(C(=O)N3CCN(c4ccccc4)CC3)c3ccccc3n2)cc1OC	4.5µM	x	n	u	n	u
CCN1CCN(Cc2ccc(NC(=O)c3cc(NC(=O)C(=O)c4c[nH]c5ccccc45)cc(OC)c3)cc2C(F)(F)F)CC1	x	u	u	n[8.37 µM]	10µM	x
Cn1c(/C(C#N)=C/c2ccccc2Br)nc2ccccc21	u	n	n	x	n	x
Cc1cccc(CN2CCc3nc(N4CCN(c5ccccn5)CC4)ncc3C2)c1	n	u	14µM	x	u	x
COc1ccc(/C=N/Nc2nnc(C)n2N)cc1OC(C)=O	u	22µM	n	n	u	u
CN(C)c1cc[n+](CC(=O)Nc2ccc(Oc3ccccc3)cc2)cc1	u	n	n	u	n	9.2µM
Cc1cc(C)c(NC(=O)c2sc3nc(C)cc(C)c3c2NC(=O)c2ccccc2)c(C)c1	n	n	n	x	n	n
COc1ccc(NC(C)C(=O)N/N=C/c2ccc([N+](=O)[O-])s2)cc1 (centres undefined)	n	8.9µM	n	u	13µM	n
COc1ccccc1NC(=O)CSc1ccc(-c2ccccn2)nn1	u	14.1µM	n	u	u	u
CC(C)[C@H]1COCCS(=O)(=O)N1Cc1cccc(Cl)c1	x	n	n	n	n	x
CCCCNc1nc2c(c(=O)n(C)c(=O)n2C)n1CCC	x	n	n	u	n	x
O=C(Nc1cccc(C(=O)N2CCN(c3cccc(Cl)c3)CC2)c1)c1ccccc1	x	x	n	14.1µM	x	x
CC(C)C[C@H]1COc2cccc(F)c2S(=O)(=O)N1	n	x	x	x	x	u
COc1ccccc1C(=O)Nc1cccc(N2CCC(NCc3cnn(-c4ccccc4)n3)CC2)c1	x	n	n	x	n	x
COc1ccc(C(=O)Nc2nc(-c3ccccn3)cs2)cc1S(=O)(=O)N1CCOCC1	x	x	u	11.2µM	x	x
O=C(O)CC1c2ccccc2CCN1C(=O)Nc1cc(Cl)ccc1Cl (centres undefined)	n	n	n	x	n	x
COc1cccc(OC)c1OCCNC[C@@H]1CSc2ccccc2O1	x	x	x	x	x	25.9µM
CCc1cc(C(=O)NC2CCCN(Cc3ccccc3F)C2)n(C)n1 (centres undefined)	x	x	u	8.9µM	x	x
CCN1C(=O)[C@H]2[C@H]3CN=C(SCc4ccc(C)cc4)N3[C@@](Cc3ccccc3)(C(=O)OC)[C@H]2C1=O	x	n	n	0.316µM	n	x
SMILES	Lassa entry inh	Vaccinia mCherry	FMDV antiviral	HCV inh	VACV Venus inh	MARV entry inh
COCCn1c(=O)c(-c2ccc(Cl)cc2)nc2cnc(OCc3ccccc3)nc21	x	x	n	x	x	x
Cc1cnc(C)c(-c2cc(F)cc3c2OC(CNC(=O)C2CCOC2)C3)n1 (centres undefined)	x	n	n	x	n	x
Cc1ccc2cc(CN(CC3CCCO3)C(=O)NC3CCCCC3)c(=O)[nH]c2c1C (centres undefined)	n	x	n	n	x	n
O=C1NC[C@H](Cc2ccccc2)N(C[C@H]2CCCN2C[C@H](Cc2ccccc2)N2C[C@H](Cc3ccccc3)N(CC3CCCCC3)C(=O)C2=O)C1=O	x	u	u	8.91µM	u	x
O=C(NCCc1ccccc1)c1ccc(CSc2nc3cccnc3n2Cc2ccccc2F)cc1	n	n	n	x	n	x
O=C(Nc1ccn(CCCNCc2ccc3c(c2)OCO3)c(=O)n1)OCc1ccccc1	x	n	n	10µM	n	x
CCN(Cc1ccccc1)C(=O)c1ccc(NC(=O)c2ccc(OC)cc2)cc1	x	x	n	13µM	x	x
Cc1ccccc1CNC(=O)C(=O)NCC(c1ccco1)S(=O)(=O)c1ccc(F)cc1 (centres undefined)	u	n	n	x	n	x
CCCCCOc1ccc(/C(C)=N/NC2=NCCN2)cc1	x	x	n	u	x	x
Cc1ccc(C(=O)N2CCN(c3ccc(Cl)cc3)CC2)cc1	n	n	n	n	n	n
COc1cc(C=C2C(=O)OC(c3ccccc3)OC2=O)cc(Br)c1O (centres undefined)	n	n	10µM	n	n	n
C#CCn1c(O)c(N=NC(=O)C(O)c2ccccc2)c2ccccc21 (centres undefined)	n	13µM	n	n	u	n
CCOC(=O)N1CCC(Nc2ncnc3c2cnn3-c2ccc(C)cc2C)CC1	x	u	u	7.1µM	u	x
Cc1cc(NC(=O)c2cc(-c3cccc(OCC(C)C)c3)nc3ccccc23)no1	x	x	n	12.6µM	x	x
COc1cccc(-n2cnc3scc(-c4cccs4)c3c2=O)c1	n	x	u	11.2µM	u	n
CCOc1ccc(Br)cc1/C(C)=N\NC1=NCCN1	u	x	n	4.5µM	u	u
Cc1sc2nc(SCC(=O)Nc3c(C)n(C)n(-c4ccccc4)c3=O)n(C)c(=O)c2c1C	n	x	n	n	x	n
N#Cc1ccc(CN2CCCC3(CCN(C(=O)c4cccc(F)c4)CC3)C2)cc1	x	x	n	x	x	x
CCNc1nc(Oc2ccc(C(=O)OC)cc2)nc(N(C)C)n1	n	x	n	n	n	n
CCOc1ccccc1NS(=O)(=O)c1ccc2oc(=O)c3ncn(C)c3c2c1	n	n	n	x	n	x
COCc1ccc(CN2CCOc3c(O)cc(-c4cc(C)c5ccc(F)cc5n4)cc3C2)o1	x	n	n	x	n	x
COc1ccc(CN2CCc3ccc(NC(=O)CCc4ccccc4OC)cc3C2)c(O)c1	u	u	u	8.9µM	n	u
COc1ccc(Cl)cc1NC(=O)CC(C)c1ccccc1 (centres undefined)	n	x	n	8.91µM	n	n
O=C(C[C@H]1C[C@H](C(=O)N2CCOCC2)[C@@]2(CCC3CCCC3)c3[nH]c4cc(-c5ccco5)ccc4c3CCN2C1=O)NCCCn1ccnc1	x	n	n	n	10µM	x
C[C@@H]1[C@H](c2ccccc2)OCCS(=O)(=O)N1Cc1cccc(Cl)c1	x	n	x	x	n	x
SMILES	Lassa entry inh	Vaccinia mCherry	FMDV antiviral	HCV inh	VACV Venus inh	MARV entry inh
O=Cc1cn(Cc2ccc(Br)cc2)c2ccccc12	x	x	u	n	x	x
CC(C)[C@H](CO)Nc1nc(Nc2ccc(Cl)c(C(=O)O)c2)c2ncn(C(C)C)c2n1	x	n	n	n	n	x
CCc1cc(=O)oc2cc3occ(-c4ccc(OC)c(F)c4)c3cc12	5µM	u	u	u	n	u
Cc1ccc(NC(=O)c2ccc(S(=O)(=O)N(C)c3ccccc3)cc2)cc1S(=O)(=O)N1CCOCC1	x	x	13µM	u	x	x
Cc1cc(=O)c(C(=O)NCCc2ccccn2)c2n1-c1ccccc1SC(c1cccs1)C2 (centres undefined)	x	n	n	x	n	x
CCn1c(SCC(=O)c2[nH]c(C)c(C(C)=O)c2C)nnc1-c1ccncc1	n	n	x	u	n	n
CC1CCC[C@H](O)CCCCCc2cc(O)cc(O)c2C(=O)O1 (some centres undefined)	n	n	35.5µM	n[8.37 µM]	n	n
